# Sampled rows, rich in hits. Any-hit rate of the full collection: about 19%.
# CHX counter – Cycloheximide Counterscreen for Small Molecule Inhibitors of Shiga Toxin; cell reporter, cycloheximide protein synthesis inhibition counterscreen; max response, %; actives 12% (n = 300,000); AID 2314, 2010; in the data active means max response mostly above about 13%, no sharp cut-off; inactive means mostly below about 14%; further: read at 38.3 µM for the half of the compounds with a filed dose; 0% is about no effect
# Marburg entry inh – qHTS for inhibitors of binding or entry into cells for Marburg Virus; Marburg virus pseudotyped entry inhibition, cell reporter; Potency, µM (titrated, usually from 37.8 µM), for inactives: at the top dose activity change, negative = inhibition, hits mostly inhibitors; actives 1.8% (n = 300,000); calls by dose curve; tested in HEK293 cells; further: potency means the concentration at half of the fitted maximal effect; on the % scale 0 is the no-effect control and ±100 the full control effect
# LASV entry inh – qHTS for Inhibitors of binding or entry into cells for Lassa Virus; actives 1.2% (n = 300,000); Potency, µM (top dose mostly 37.9 µM), inactives show top-dose activity change, negative = inhibition, actives largely listed as inhibitors; Lassa virus pseudotype entry inhibition, cell reporter; calls by dose curve; tested in HEK293 cells; further: potency means the concentration at half of the fitted maximal effect; on the % scale 0 is the no-effect control and ±100 the full control effect; nearly all actives have a fitted effect of over 50% in size
# Pf growth 48h – Primary qHTS for delayed death inhibitors of the malarial parasite plastid, 48 hour incubation. P. falciparum luciferase growth in erythrocytes, 48 h. Potency, µM (titrated, usually from 28.7 µM), inactives show at the highest dose activity change, negative = inhibition, usual class: inhibitors. actives 5.9% (n = 310,000). AID 504832, 2011; further: potency means the concentration at half of the fitted maximal effect; on the % scale 0 is the no-effect control and ±100 the full control effect
#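 Growth was read as firefly luciferase luminescence after a 48 h, 37 C, 5% CO2 exposure of compounds to reporter-bearing P. falciparum cultures (0.1% parasitemia, 2% hematocrit final) in Albumax-supplemented RPMI 1640.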
# Pf growth 96h – Primary qHTS for delayed death inhibitors of the malarial parasite plastid, 96 hour incubation | actives 6.9% (n = 320,000) | P. falciparum luciferase reporter growth, 96 h | AID 504834, 2011 | Potency, µM (titrated, usually from 28.7 µM), for inactives: at the top dose activity change, negative = inhibition, hits mostly inhibitors; further: potency means the concentration at half of the fitted maximal effect; on the % scale 0 is the no-effect control and ±100 the full control effect
#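 Luminescence readout: decreased luciferase signal marks inhibited growth of reporter-expressing P. falciparum in infected red cells (2% hematocrit, 0.05% parasitemia final), exposed to compound two generations (96 h, 37 C, 5% CO2).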
# Shiga toxin inh – A qHTS for Small Molecule Inhibitors of Shiga Toxin | Vero cells, Shiga toxin protein synthesis inhibition reporter | inhibition, % at 38.7 µM | actives 9.2% (n = 290,000); in the data active means inhibition mostly above about 28%, no sharp cut-off; inactive means mostly below about 43%; further: 0% is about no effect
# Numbers without * were called inactive; ? = inconclusive; / = not tested or not shown; ! = not confirmed by another sample; [ ] = remark or other dose. Unless noted, the call rests on the fitted dose curve; in most records, active means well fitted inhibition curve with a large enough effect; inconclusive means small, poorly fitted or top-dose-only effect, or another doubt; inactive means no such curve, though single readings can be large or run the other way.
SMILES,CHX counter,Marburg entry inh,LASV entry inh,Pf growth 48h,Pf growth 96h,Shiga toxin inh
COc1ccc(-c2nnc(N)s2)cc1,37.4*,10.9%,14.7%,57.0%,/,39.5
COc1ccc2nc(NC(=O)c3cc(=O)c4ccccc4o3)sc2c1,/,?,11.2%[46.1 µM],/,/,/
CCn1c(N2CCN(CC(=O)c3c(C)n(C)c4ccc(OC)cc34)CC2)nc2c1c(=O)[nH]c(=O)n2C,-1.6,0.0%[14.2 µM],?,?,10.4µM*,-0.1
CCOC(=O)c1cc(C#N)c(SCC(N)=O)[nH]c1=O,-2.7,/,/,6.0%,5.6%,-3.1
O=C(Nc1ccccc1O)c1ccc2c(c1)C(=O)N(N1C(=O)c3ccccc3C1=O)C2=O,-0.1,?,28.0%,7.2%,9.28µM*,-9.0
NC(=O)C1CCN(C(=O)CSc2nc3ccccc3o2)CC1,-1.5,19.9%,14.4%,24.8%,7.4%,4.4
Cc1c([N+](=O)[O-])c(C(=O)Nc2ccc3c(c2)OCCO3)nn1C,51.6*,?,12.6%,164.2%,/,85.0*
CC(=O)N=c1sc2c3ccccc3ccc2n1C,-1.2,21.5%,?,1.9%,83.0%,-16.4
COCCNC(=O)CCCn1c(SCC(=O)NCc2ccc(C)cc2)nc2c(sc3ccccc32)c1=O,/,9.8%[46.1 µM],22.9%[46.1 µM],/,/,/
CCC(C)(C)NC(=O)C(c1cccn1C)N(C(=O)Cn1nnc2ccccc21)c1ccc(F)cc1 (centres undefined),-0.6,-5.0%,1.0%,?,?,26.9
Cc1ccc(NC(=O)[C@H](Cc2ccccc2)N2Cc3ccccc3C2=O)cc1,/,-2.4%[46.1 µM],2.1%[46.1 µM],/,/,/
CC1CCCCN1Cc1nc2c(c(=O)n(C)c(=O)n2C)n1Cc1c(F)cccc1Cl (centres undefined),-3.9,/,/,-6.0%,?,8.1
COc1ccccc1/C=C/C(=O)Nc1ccc(S(=O)(=O)Nc2cc(C)on2)cc1,2.6,12.2%,14.2%,2.6%,?,10.6
CCOC(=O)c1cnc(N2CCN(c3ccc(OC)cc3)CC2)c2ccccc12,/,/,0.2%[46.1 µM],/,/,/
Cc1ccccc1NC(=O)/C(C#N)=C/c1ccsc1,25.3*,?,1.1%,1.3%,?,36.8*
Cc1cccc(CS(=O)(=O)Cc2ccc(C(=O)NCC3CCCO3)o2)c1 (centres undefined),1.0,24.4%,1.7%,-5.7%,?,-13.7
COc1ccc(N2CCN(c3ccc(NC(=O)NN)cc3)CC2)cc1,-3.1,1.6%,-6.8%,-25.0%,11.7µM*,/
Cc1c(C(=O)N(C)C(C)c2ccncn2)oc2c(F)cccc12 (centres undefined),22.5,/,/,-14.4%,-0.7%,28.9
Cc1cc(C)n(CC(O)COc2ccccc2)n1 (centres undefined),-1.5,-0.6%,-3.1%,?,-0.1%,-20.8
O=[N+]([O-])c1ccc(N=Nc2c(O)[nH]c3ccc(F)cc23)cc1,44.5*,?,?,75.2%,32.8%,55.6*
COc1ccc(C(=O)Nc2ccc(N3CCCC3)cc2)cc1Br,12.3,-13.6%,?,0.9%,?,17.4
COc1ccc(C2Nc3ccccc3C(=O)N2Cc2ccco2)cc1CN1C(=O)c2ccccc2C1=O (centres undefined),0.8,?,28.8%[46.1 µM],13.1µM*,?,43.0*!
CCCCCCC(C)(C)c1ccc([C@@H]2C[C@H](O)CC[C@H]2CCCO)c(O)c1,/,13µM*,?,4.65µM*,5.22µM*,/
Cc1nc2ccccc2c(=O)n1/N=C/c1ccc(C(C)C)cc1,21.6*,/,/,41.6%,50.5%,37.6*
Cc1ccc(Cn2cc(CCC(=O)O)c3ccccc32)cc1,-0.7,/,/,/,4.65µM*,-1.1
SMILES,CHX counter,Marburg entry inh,LASV entry inh,Pf growth 48h,Pf growth 96h,Shiga toxin inh
COC(=O)C1=C(c2ccc(OCc3ccccc3)cc2)C[C@@H]2CC[C@H]1N2C(=O)NCc1cccc(OC)c1,/,/,/,3.7µM*,?,/
O=C(NCCN1CCCCC1)Nc1cccc(Cl)c1Cl,-1.3,?,26.9%[46.1 µM],31.0%,13.1µM*,-11.5
O=C(COCc1cc(-c2ccc3c(c2)OCO3)on1)N1CCCCC1,68.2*,/,/,7.4%,45.8%,75.8*
CC(O)/C=C/c1ccc2ccccc2n1 (centres undefined),23.2*,?,?,-19.2%,/,33.0*
CC[C@H](C)[C@H](NC(=O)[C@H](Cc1ccc(O)cc1)NC(=O)[C@@H](NC(=O)[C@H](CCCN=C(N)N)NC(=O)[C@@H](N)CC(=O)O)C(C)C)C(=O)N[C@@H](Cc1cnc[nH]1)C(=O)N1CCC[C@H]1C(=O)O,-1.8,/,/,/,/,-2.8
N=c1c(C(=O)NCCc2ccccc2)cc2c(=O)n3ccccc3nc2n1CC1CCCO1 (centres undefined),-5.1,?,2.4%[46.1 µM],2.08µM*,?,-11.1
N#Cc1nc(-c2ccc(F)cc2)oc1NCc1cccc2c1OCO2,33.6*,10.5%,13.3%,49.4%,21.8%,45.6
O=C(CCCSc1ccccc1)Nc1nc(-c2ccccn2)cs1,7.3,?,?,/,7.38µM*,-7.9
O=C1C2CCCN2C(=O)N1CCCCN1CCN(c2cccc(Cl)c2)CC1 (centres undefined),-1.6,-43.5%,-10.8%,-9.8%,13.1µM*,-4.6
Cc1nn(-c2ccc(N3CCCCC3)nn2)c(C)c1CCC(=O)Nc1ccc(F)cc1,33.7*,/,/,16.4%,?,55.4*
CCCC(=O)c1ccc2c(c1)OCCO2,10.2,11.8%,-8.0%,30.8%,/,28.1
COc1cc(CNc2ccc(N3CCCCC3)cc2)ccc1OCC(=O)NC(C)(C)C,12.7*,?,?,7.6%,5.22µM*,40.1*
CCCC(=O)c1ccc(N2CCN(C(=O)c3ccccc3Br)CC2)c(F)c1,-6.0,?,-28.9%,?,/,14.8
COc1ccccc1NC(=O)C(=O)N/N=C/c1ccc([N+](=O)[O-])s1,-2.6,/,/,2.62µM*,1.65µM*,-11.5
Cc1ccc2c(c1)CNc1ccccc1O2,12.7*,14.6%,-2.1%,/,-3.5%,45.4
COc1cccc(NC(=O)C(C)(C)C)c1,/,/,/,4.3%,41.2%,/
CN1C(=O)c2ccccc2C(C(=O)NCC2CCCO2)C1c1c[nH]c2ccccc12 (centres undefined),7.1,10.8%,-16.2%,-1.9%,?,-8.6
CCOC(=O)CSC1=NC(=O)/C(=C\c2ccc(OC(C)=O)cc2)S1,28.3*,8.2µM*,?,59.3%,188.7%,120.5*
CC(=O)c1cccc(N(CC(=O)Nc2cc(C)cc(C)c2)S(C)(=O)=O)c1,-0.6,5.5%[46.1 µM],-21.1%,0.7%,4.8%[5.75 µM],5.1
Cc1ccc(NC(=O)N(CCCN2CCOCC2)Cc2cc3cc4c(cc3[nH]c2=O)OCO4)cc1,-3.9,-17.0%,20.6%,0.928µM*,13.1µM*,28.0
CC(C)Oc1cccc(C(=O)NC(=S)Nc2ccc(N3CCN(C)CC3)cc2)c1,26.1*,/,/,13.1µM*,11.7µM*,40.0
O=C(N/C(=C\c1cn(-c2ccccc2)nc1-c1ccc(Cl)cc1)C(=O)N1CCOCC1)c1ccccc1,-3.3,-0.5%,/,7.9%,10.7%,-5.8
N#Cc1nc(Cc2cccc3ccccc23)oc1N1CCN(c2ccccc2)CC1,-4.4,-6.9%,-11.3%,/,-29.9%,11.2
CCN(CC)CCCNC(=O)c1cn(C)c2ccc(S(=O)(=O)N3CCOCC3)cc2c1=O,/,0.0%[46.1 µM],15.9%[46.1 µM],/,/,/
CSc1nc(-c2ccc(C)cc2)[nH]c1S(=O)(=O)c1ccccc1,-3.1,?,-1.0%,-2.5%,-28.8%,-8.4
Cc1ccc(C(=O)N/N=C\c2ccccn2)cn1,40.1*,?,-7.9%,4.1%,11.7%,62.5*
